Screens as filed in PubChem.
Shown are actives, neighbours in structure and some others; about 3% of the full set was active somewhere.
m-calpain inh = inhibitors of pig calpain II, primary screen, biochemical, fluorogenic peptide substrate, 1536-well. inhibition, % at 16 µM. actives 0.37% (n = 220,000). purified calpain II, 30 min;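 active = inhibition above about 50%, limit read from the data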
ROMK primary = ROMK potassium channel modulators, primary screen, cell-based, thallium flux, MLSMR library; ATP-sensitive inward rectifier potassium channel 1 (Homo sapiens), P48048; Tet-inducible ROMK, thallium flux fluorescence; actives lie on both sides; B-score at 10 µM; actives 2% (n = 130,000); AID 1918, 2009;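 active = signal ratio slope over the read window, or its plate-corrected B-score, at least 3 SD from the plate mean, either direction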;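 also: B-score of the F/F0 ratio slope over 7 to 12 s after thallium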
Target sequence (P48048 whole entry, looked up): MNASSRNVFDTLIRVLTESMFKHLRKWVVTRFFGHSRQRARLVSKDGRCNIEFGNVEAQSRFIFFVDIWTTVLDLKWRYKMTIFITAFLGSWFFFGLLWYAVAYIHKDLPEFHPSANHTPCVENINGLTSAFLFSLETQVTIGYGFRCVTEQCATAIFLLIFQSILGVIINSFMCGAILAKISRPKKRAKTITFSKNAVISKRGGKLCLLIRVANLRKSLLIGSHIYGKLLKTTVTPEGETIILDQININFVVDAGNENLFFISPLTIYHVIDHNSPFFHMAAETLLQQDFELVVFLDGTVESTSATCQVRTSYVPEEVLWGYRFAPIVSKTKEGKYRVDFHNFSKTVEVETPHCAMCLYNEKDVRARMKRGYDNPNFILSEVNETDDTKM
HMGR II inh = inhibitors of E. faecalis class II HMGR, primary screen, biochemical, Enterococcus faecalis | purified E. faecalis HMGR, NADPH absorbance 340 nm kinetic | inhibition, % at 10 µM | actives 0.41% (n = 190,000) | AID 1066, 2008;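 active = inhibition above a set limit, the median over all tested compounds plus 3 SD, cut at about 9.5% in these data; inconclusive = no clear call, values can overlap the other calls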;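 also: enzyme runs in reverse so mevalonate oxidation gives rising NADPH absorbance; 0% = complete reaction with DMSO and 100% = background rate lacking mevalonate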
zVAD death inh = inhibitors of zVAD-triggered necroptosis, primary screen, L929 cells; L929 zVAD necroptosis rescue, ATP luminescence, 24 h; with zVAD 60 µM; actives 0.38% (n = 220,000); viability rescue, % at 10 µM;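 active = activation, scaled between plate controls, above about 75%, limit read from the data; inactive = activation under that limit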;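 also: 0% = zVAD with DMSO and 100% = DMSO alone without zVAD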
TNF death inh = inhibitors of TNF-alpha triggered necroptosis, primary screen, cell-based, Jurkat FADD-/-, single concentration. Jurkat FADD-/- TNF necroptosis rescue, ATP luminescence, 24 h; 0 = TNF only, 100 = no-TNF cells. actives 0.068% (n = 220,000). activation (protection from cell death), % at 10 µM;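 active = activation, meaning protection from cell death, of at least 50% relative to plate controls; inactive = activation below 50%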;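 also: necroptosis triggered by 40 ng/mL TNF-alpha added together with compound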
14-3-3 Bad PPI = inhibitors of 14-3-3 zeta/Bad binding, primary screen, biochemical, TR-FRET, bovine 14-3-3 zeta; TR-FRET 14-3-3zeta/Dy647-pBad peptide displacement, 1 h; inhibition, % at 21.7 µM; actives 0.71% (n = 220,000);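 active = inhibition above about 70%, limit read from the data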;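 also: 0% = full 14-3-3 plus peptide FRET controls and 100% = background without 14-3-3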
Target sequence (P63103 whole entry, looked up): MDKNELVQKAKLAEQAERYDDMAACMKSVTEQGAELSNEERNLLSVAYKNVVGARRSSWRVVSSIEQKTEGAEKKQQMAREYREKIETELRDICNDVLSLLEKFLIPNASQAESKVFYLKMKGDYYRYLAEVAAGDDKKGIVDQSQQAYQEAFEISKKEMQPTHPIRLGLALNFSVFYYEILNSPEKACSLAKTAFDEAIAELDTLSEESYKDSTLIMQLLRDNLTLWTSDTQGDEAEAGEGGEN
ROMK retest = ROMK channel modulator hit retest, confirmation, cell-based, thallium flux, duplicate, resupplied hits; shares compounds with ROMK primary; normalized thallium flux (F/F0 slope) at 10 µM; AID 1917, 2009; actives 54% (n = 3,000); fluorescence ratio; stronger effect = lower value;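 active = Flux at 10 µM at least 3 SD below or above vehicle control mean in one or both replicates; inconclusive = no clear call, values can overlap the other calls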
Active calls of the source: *; i = inactive; u = inconclusive; x = no result shown.

SMILES | m-calpain inh | ROMK primary | HMGR II inh | zVAD death inh | TNF death inh | 14-3-3 Bad PPI | ROMK retest
O=C(Nc1ccc2c(c1)nc1n2CCN(C2CCCCC2)C1)NC1CCCCC1 | -351 | -3.1* | -3 | 12 | -1 | 34 | 0.042*
COc1ccc(CCNC(=O)C2CCN(Cc3nc(-c4cccc(Cl)c4)oc3C)CC2)cc1OC | -10 | x | -13 | -2 | -1 | -1 | x
COC(=O)c1cc(C)ccc1OCc1ccc([N+](=O)[O-])cc1 | 2 | -13* | x | 1 | 1 | 8 | u
CCOC(=O)CSc1nc2cc(C(=O)N3CCC(C(N)=O)CC3)ccc2c(=O)n1C1CCCCC1 | -49 | -0.24 | -3 | -2 | 0 | -1 | x
CC(=O)NC(=S)Nc1ccc(N2CCOCC2)c(S(=O)(=O)Nc2cc(Cl)ccc2Cl)c1 | -57 | -0.94 | -1 | 1 | -2 | -6 | x
COc1ccccc1NC(=S)NCc1ccc2c(c1)OCO2 | -13 | 0.31 | -4 | -1 | -3 | -2 | x
Cc1cccc(N2C(=O)/C(=C\c3ccc(C(=O)O)cc3)c3ccccc3C2=O)c1 | -79 | -6.4* | -2 | 0 | 1 | 0 | 0.046*
CCCN1CCN(C(=S)Nc2ccc([N+](=O)[O-])cc2)CC1 | 5 | x | -2 | 0 | 2 | -8 | x
COc1ccccc1C(=O)NCCNC(=O)c1ccco1 | 15 | -0.35 | -1 | 0 | -1 | -3 | 0.076
COC(=O)c1ccc(NC(=O)C2CC2)o1 | -7 | x | -4 | 0 | -3 | 12 | x
CCCN1CCC(NC(=S)Nc2ccc([N+](=O)[O-])cc2)CC1 | -4 | -4.4* | 5 | 0 | 3 | -4 | 0.056*
O=C1C=C(c2ccccc2)C(=O)N1Nc1ccccc1 | -1 | -3.6* | -5 | 0 | -11 | 13 | 0.061*
N#CC1=C(N)Oc2n[nH]c(-c3cccs3)c2C1c1ccco1 (centres undefined) | -61 | -3.5* | -3 | 0 | -1 | 0 | 0.053*
COCC(C)OC(=O)c1c(N)n(CC(C)C)c2nc3ccccc3nc12 (centres undefined) | i | 0.59 | -6 | 0 | 1 | -4 | x
CCOC(=O)c1c(N)sn(-c2ccccc2)c1=S | -5 | x | 4 | 14 | 1 | 10 | x
CCCSC(=S)c1c(C)[nH]n(-c2ccccc2)c1=O | 12 | x | x | 1 | 5 | 1 | 0.12*
CN(C)CCCN(C(=O)c1ccco1)c1nc2ccc(Cl)cc2s1 | -6 | -4.1* | -1 | 2 | 0 | 9 | u
CCN(CC)C(=S)NC(=O)c1ccc(F)cc1 | -21 | 0.71 | 0 | 0 | 0 | -5 | x
CCCCCCC(=O)N/N=C1\CCCc2ccccc21 | 28 | 0.051 | -1 | 0 | 1 | -18 | x
COc1cc(C)c(CNc2cc(C)cc(C)c2)cc1C | -3 | 0.082 | 0 | 1 | 1 | 12 | x
O=C(Cn1c2ccccc2c2nc3n(c(=O)c21)CCS3)Nc1ccccc1C(F)(F)F | -55 | -3.2* | -2 | 2 | 0 | 20 | 0.069*
Cc1ccc(-n2cccc2/C=C2/C(=N)N3C(=NC2=O)SN=C3S(C)(=O)=O)cc1Cl | 36 | x | -8 | -1 | 2 | 16 | 0.075
COc1ccc(/C=N/NC(=O)c2cccc(OC(F)(F)C(F)F)c2)cc1O | -6 | 1.8* | 0 | 1 | 1 | 7 | 0.089
Cc1ccc(C(=O)OCC(=O)Nc2ccccc2)cc1NC(=O)c1ccco1 | -7 | -5.4* | 0 | 0 | -2 | -3 | 0.091
CCOC(=O)c1ccc2nc(NC(=O)c3cccs3)sc2c1 | -34 | x | -2 | 2 | -2 | 4 | 0.074
SMILES | m-calpain inh | ROMK primary | HMGR II inh | zVAD death inh | TNF death inh | 14-3-3 Bad PPI | ROMK retest
CC(=O)/C=C1/C(=O)Nc2ccccc21 | -2 | -3.8* | -8 | 6 | -7 | 1 | 0.034*
CCn1c(Cc2ccc(OC)cc2)nnc1SCc1nc2ccccc2c(=O)[nH]1 | 2 | -0.02 | 0 | 1 | 2 | -3 | x
Clc1ccc(N=c2ssnc2Cl)cc1 | -3 | x | 1 | 0 | -5 | 44 | x
COc1ccc(/C=N/NC(=O)c2cccnc2)cc1COc1ccc([N+](=O)[O-])cc1 | -13 | 4.7* | x | -1 | -12 | -3 | 0.091
COc1ccccc1CNC(=O)COC(=O)c1ccc(Cl)c(N)c1 | -17 | 0.36 | -3 | 0 | -1 | -7 | x
CCOC(=O)c1csc(NC(=O)c2cc3ccccc3o2)n1 | 23 | x | x | 2 | -1 | 4 | x
COc1ccc(-c2cc(C(=O)Nc3cc(S(=O)(=O)N4CCOCC4)ccc3N3CCOCC3)c3ccccc3n2)cc1 | -153 | 1.8* | 4 | 1 | -4 | -3 | 0.065*
Nc1ccccc1C#CCCCCO | 7 | 0.66 | -10 | 2 | -6 | -8 | x
CCCC(C(=O)NC1CCCC1)N(Cc1cccs1)C(=O)c1snc(C(N)=O)c1N (centres undefined) | -21 | x | -4 | 0 | -3 | 4 | 0.075
O=C(C[n+]1cccc(CNC(=O)c2ccc(OC(F)F)cc2)c1)Nc1cccc(C(F)(F)F)c1 | -8 | -3.1* | -1 | 3 | 2 | -15 | 0.053*
CN(C)CCNC(=O)/C(=C/c1ccc(-c2ccc(Cl)cc2)o1)NC(=O)c1ccccc1 | -41 | -4.4* | 0 | 7 | 3 | -5 | 0.06*
CC1CCC(C(C)C)C(OC(=O)Cn2c(-c3ccc(F)cc3)[n+](C)c3ccccc32)C1 (centres undefined) | -14 | -5* | 0 | 2 | -5 | -7 | 0.047*
COc1ccc(OC)c(Cc2nnc(CCC(=O)NC3CCCCC3)o2)c1 | -10 | x | 1 | -1 | 0 | -15 | x
Cc1ccc(C)c(Nc2cc(C(=O)NCc3cccnc3)c3ccccc3n2)c1 | -17 | 0.87 | x | 1 | 0 | -6 | x
c1ccc2c(c1)oc1c(NCCN3CCOCC3)ncnc12 | -1 | x | 3 | 0 | -1 | 58 | x
CC(C)(C)OC(=O)N1CCN(C(=O)Nc2ccc3c(c2)OCCO3)CC1 | 2 | -0.03 | 2 | 0 | 0 | -6 | x
NC1=NC(=O)/C(=C\c2cc([N+](=O)[O-])ccc2Cl)S1 | -20 | -2* | -9 | 1 | 0 | -9 | 0.066*
CCn1c(SCc2nc(-c3cccs3)no2)nnc1-c1c[nH]c2ccccc12 | 8 | x | 0 | 0 | -2 | -12 | 0.057*
CCSC1(SCC)N=C(N)C2(C#N)C(c3ccc(F)cc3)C12C#N (centres undefined) | -25 | x | 0 | 0 | -4 | -2 | u
